Experiment [1] in a line: BSK_3C_uPAR: BioMAP Diversity Plus: 3C Assay for Urokinase-type plasminogen activator receptor (uPAR) Biomarker Activity (AID 2282998). To be noted: BioMAP 3C HUVEC, uPAR biomarker ELISA; actives raise or lower the signal. Summed up:
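Human umbilical vein endothelial primary cells were exposed to test chemical for 24 h. Cell-surface uPAR was then quantified by ELISA, and responses were fitted bidirectionally against DMSO as negative control and baseline.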

Experiment [2] in a line: BSK_3C_VCAM1: BioMAP Diversity Plus: 3C Assay for Vascular cell adhesion molecule 1 (VCAM1) Biomarker Activity (AID 2282999). To be noted: BioMAP 3C HUVEC, VCAM1 ELISA, cytokine-stimulated; actives raise or lower the signal. A digest of the protocol: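 HUVEC primary cells, 24 h compound exposure; VCAM-1 by ELISA; gain/loss of signal fitted bidirectionally vs DMSO baseline.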

Experiment [3] is described as follows: BSK_4H_Eotaxin3: BioMAP Diversity Plus: 4H Assay for Eotaxin 3 Biomarker Activity (AID 2283000).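 As to outcome: CCL26 protein level quantified by ELISA in parallel with SRB cytotoxicity check.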 To be noted: primary human endothelial cells (HUVEC); actives raise or lower the signal. Summed up: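 ELISA quantitation of CCL26 (Eotaxin-3) protein from chemically dosed human vascular endothelial cells at 24 h; increases and decreases both scored relative to DMSO-treated baseline.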

Read-out in experiment [4]: Interleukin-1 alpha (IL1a), IL1A (gene 3552)
Kind of experiment: BSK_BE3C_IL1a: BioMAP Diversity Plus: BE3C Assay for Interleukin-1 alpha (IL1a) Biomarker Activity (AID 2283016). To be noted: primary human bronchial epithelial cells; actives raise or lower the signal. A digest of the protocol:
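ELISA read-out of IL-1a from human lung bronchial epithelial primary cells, 24 h post-dose. Gain or loss of signal fitted relative to DMSO negative control.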

Read-out in experiment [5]: Monocyte Chemoattractant Protein-1 (MCP1), CCL2 (gene 6347)
As to the kind of experiment: BSK_4H_MCP1: BioMAP Diversity Plus: 4H Assay for Monocyte Chemoattractant Protein-1 (MCP1) Biomarker Activity (AID 2283018). To be noted: primary human endothelial cells (HUVEC); actives raise or lower the signal. Summed up:
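HUVEC primary cells, 24 h post-dose, MCP-1 by ELISA. Gain or loss of signal fitted bidirectionally vs DMSO baseline. Cytotoxicity: SRB stain (0.1% after 10% TCA fixation), read 560 nm, parallel cultures.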

Read-out in experiment [6]: Monokine induced gamma interferon (MIG), CXCL9 (gene 4283)
As to the kind of experiment: BSK_3C_MIG: BioMAP Diversity Plus: 3C Assay for Monokine induced gamma interferon (MIG) Biomarker Activity (AID 2283021). To be noted: primary human endothelial cells (HUVEC); actives raise or lower the signal. A digest of the protocol:
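HUVEC, 3C system; 24 h chemical exposure; MIG by ELISA; bidirectional fit vs DMSO baseline.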

Experiment [7] in a line: BSK_3C_SRB: Viability Assessment in the BioMAP Diversity Plus: 3C Assay (AID 2283023).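 Also: fitted both ways against DMSO so a hit may be signal rise or drop.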 To be noted: primary human endothelial cells (HUVEC). A digest of the protocol: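 Overt cytotoxicity is gauged in parallel confluent HUVEC cultures by SRB total-protein staining at the time of biomarker measurement, 24 h after dosing. Gain or loss of signal is fitted versus DMSO.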
The nature of experiment [8]: BSK_4H_SRB: Viability Assessment in the BioMAP Diversity Plus: 4H Assay (AID 2283027).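 Also: cells exposed to compound for 24 h before staining.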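 As to AC50: curves fitted both ways versus DMSO so AC50 may be loss or gain.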 To be noted: primary human endothelial cells (HUVEC). A digest of the protocol: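 HUVEC, 24 h post-dose; 10% TCA fix, 0.1% SRB stain, A560 nm. Total protein = overt cytotoxicity, parallel to biomarker read. Bidirectional fit vs DMSO baseline.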
A short description of experiment [9]: BSK_BE3C_SRB: Viability Assessment in the BioMAP Diversity Plus: BE3C Assay (AID 2283028). To be noted: primary human bronchial epithelial cells. A digest of the protocol:
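SRB total-protein staining (0.1%, after TCA fixation) of chemically dosed human bronchial epithelial primary cells at 24 h; DMSO serves as the negative control for bidirectional curve fitting.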

Read-out in experiment [10]: Monokine induced gamma interferon (MIG), CXCL9 (gene 4283)
Kind of experiment: BSK_BE3C_MIG: BioMAP Diversity Plus: BE3C Assay for Monokine induced gamma interferon (MIG) Biomarker Activity (AID 2283035).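 Also: MIG protein measured by ELISA in BE3C cultures after 24 h of dosing.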 To be noted: primary human bronchial epithelial cells; actives raise or lower the signal. A digest of the protocol:
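Dose cells (human primary bronchial epithelial), incubate 24 h, quantify MIG by ELISA, then fit concentration–response in both directions relative to DMSO control.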

Read-out in experiment [11]: Plasminogen activator inhibitor-1 (PAI1), SERPINE1 (gene 5054)
Kind of experiment: BSK_BE3C_PAI1: BioMAP Diversity Plus: BE3C Assay for Plasminogen activator inhibitor-1 (PAI1) Biomarker Activity (AID 2283037). To be noted: primary human bronchial epithelial cells; actives raise or lower the signal. A digest of the protocol:
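ELISA read-out of PAI-1 from human bronchial epithelial primary cells, 24 h post-dosing; bidirectional curve fit vs DMSO baseline, gain or loss of signal scored.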

Read-out in experiment [12]: Tissue plasminogen activator (tPA), PLAT (gene 5327)
As to the kind of experiment: BSK_BE3C_tPA: BioMAP Diversity Plus: BE3C Assay for Tissue plasminogen activator (tPA) Biomarker Activity (AID 2283041).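 Also: tPA level quantified by ELISA one day after compound addition.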 To be noted: primary human bronchial epithelial cells; actives raise or lower the signal. Summed up: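 ELISA read-out of tPA on human primary bronchial epithelial cells, 24 h post-dosing; bidirectional fit vs DMSO negative control/baseline.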

Read-out in experiment [13]: Macrophage colony-stimulating factor (MCSF), CSF1 (gene 1435)
Kind of experiment: BSK_LPS_MCSF: BioMAP Diversity Plus: LPS Assay for Macrophage colony-stimulating factor (MCSF) Biomarker Activity (AID 2283083). To be noted: primary human HUVEC with PBMC; actives raise or lower the signal. A digest of the protocol:
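Bidirectional fit versus DMSO of ELISA-measured M-CSF in co-cultured human umbilical vein endothelial cells and PBMC, sampled 24 h after dosing.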

Read-out in another experiment: CD69, CD69 (gene 969)
Kind of experiment: BSK_SAg_CD69: BioMAP Diversity Plus: SAg Assay for CD69 Biomarker Activity (AID 2283089).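 As to AC50: cell surface CD69 protein quantified by ELISA with fluorescence detection.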 To be noted: primary human HUVEC with PBMC; actives raise or lower the signal. Summed up:
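Endothelial/PBMC co-culture; chemical added; 24 h incubation; CD69 ELISA with fluorescence detection; bidirectional fit vs DMSO.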

Experiment [14] addresses Hepatocyte nuclear factor 6 (Homo sapiens) (UniProt Q9UBC0). As to the kind of experiment: ATG_HNF6_CIS: Attagene CIS-FACTORIAL HepG2 Assay for human Hepatocyte Nuclear Factor 6 (HNF6) (AID 2282952). To be noted: HepG2 Attagene cis-factorial HNF6 reporter transcription; actives raise or lower the signal. Summed up:
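Twenty-four-hour chemical treatment of reporter-transfected HepG2 cells precedes RNA isolation, DNase-treated reverse transcription and PCR of reporter sequences. Labelled fragments are sized by capillary electrophoresis and fitted bidirectionally versus DMSO.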

The nature of experiment [15]: ATG_TGFb_CIS: Attagene CIS-FACTORIAL HepG2 Assay for human Transforming Growth Factor (TGF) (AID 2282967). To be noted: HepG2 Attagene CIS TGFb reporter, mRNA transcription; actives raise or lower the signal. Summed up: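 HepG2 cells transiently transfected with cis-promoter-driven multiplexed reporter units; 24 h compound exposure. Reporter mRNA measured by RT-PCR, 6-FAM labeling, HpaI digestion and capillary electrophoresis; bidirectional fit versus DMSO baseline.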

Experiment [16] can be described thus: ATG_VDRE_CIS: Attagene CIS-FACTORIAL HepG2 Assay for human Vitamin D Receptor Element (VDRE) (AID 2282968). To be noted: HepG2 VDRE cis-reporter transcription, actives raise or lower the signal. A digest of the protocol:
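Transient MRTU transfection of HepG2, 24 h compound exposure. Readout: reporter transcripts via RT-PCR and capillary electrophoresis, fluorescence. Bidirectional fit vs DMSO.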

Experiment [17] is described as follows: ATG_M_06_TRANS: Attagene TRANS-FACTORIAL HepG2 Assay for M06 Transcription Factor (Internal Marker) (AID 2282983; active = hit-call score of the fitted dose curve at least 0.9, where 1 is the maximum). To be noted: HepG2 Attagene TRANS M06 internal marker reporter. A digest of the protocol: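 Multi-reporter-transfected HepG2, 24 h treatment; reporter transcripts quantified via RT-PCR, primer-extension labelling and CE. DMSO-normalized gain-of-signal fit.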

Experiment [18] concerns the target Retinoic acid receptor RXR-alpha (Homo sapiens) (UniProt P19793). Kind of experiment: ATG_RXRa_TRANS: Attagene TRANS-FACTORIAL HepG2 Assay for human Retinoid X Receptor alpha (RXRa) (AID 2283012; active = hit-call score of the fitted dose curve at least 0.9, where 1 is the maximum). A digest of the protocol:
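Read-out: fluorescent reporter-transcript fragments quantified by capillary electrophoresis after RT-PCR. Transiently transfected HepG2 cells carrying GAL4-UAS reporters and NR-GAL4 chimeras were exposed to chemical for 24 h; activity scored as increase over DMSO.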

“And” between values parts separate entries of the source, which are not always exact repeats. Identical values can stand only once. Records with an inconclusive call do not appear. The source made the active and inactive calls. The calls were made as follows, unless noted: active = hit-call score of the fitted dose curve at least 0.9, where 1 is the maximum; inactive = score below 0.9.

The term AC50 denotes the concentration at which the activity in the assay is half-maximal.

Chain of Retinoic acid receptor RXR-alpha (Homo sapiens) (P19793 whole entry, looked up, the tested form may be a part): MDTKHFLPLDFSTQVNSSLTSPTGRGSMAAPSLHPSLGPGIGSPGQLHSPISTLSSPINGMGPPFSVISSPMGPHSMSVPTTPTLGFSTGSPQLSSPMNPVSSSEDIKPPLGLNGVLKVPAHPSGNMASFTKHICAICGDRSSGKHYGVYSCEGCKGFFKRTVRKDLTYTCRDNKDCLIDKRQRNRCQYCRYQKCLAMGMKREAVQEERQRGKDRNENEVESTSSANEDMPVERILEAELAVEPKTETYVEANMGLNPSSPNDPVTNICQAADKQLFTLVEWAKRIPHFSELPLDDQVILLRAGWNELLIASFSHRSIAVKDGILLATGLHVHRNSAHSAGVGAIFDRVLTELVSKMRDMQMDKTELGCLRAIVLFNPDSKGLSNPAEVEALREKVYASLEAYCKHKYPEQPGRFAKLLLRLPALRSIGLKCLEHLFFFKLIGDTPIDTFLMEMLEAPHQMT
Chain of Hepatocyte nuclear factor 6 (Homo sapiens) (Q9UBC0 whole entry, looked up, the tested form may be a part): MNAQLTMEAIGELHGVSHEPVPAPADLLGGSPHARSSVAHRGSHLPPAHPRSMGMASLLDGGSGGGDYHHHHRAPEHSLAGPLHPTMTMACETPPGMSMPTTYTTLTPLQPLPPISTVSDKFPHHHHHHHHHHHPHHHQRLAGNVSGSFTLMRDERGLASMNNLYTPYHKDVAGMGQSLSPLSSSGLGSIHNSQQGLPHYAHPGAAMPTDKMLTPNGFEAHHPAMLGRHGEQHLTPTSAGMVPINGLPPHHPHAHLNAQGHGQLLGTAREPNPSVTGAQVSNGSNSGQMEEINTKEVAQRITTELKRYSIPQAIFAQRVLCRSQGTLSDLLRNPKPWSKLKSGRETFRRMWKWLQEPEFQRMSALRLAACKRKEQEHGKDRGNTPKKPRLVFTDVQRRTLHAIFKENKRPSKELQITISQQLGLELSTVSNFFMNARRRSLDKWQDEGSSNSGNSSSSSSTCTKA

As to `CCCCC(CC)COC(=O)C=Cc1ccc(OC)cc1` (stereo not drawn), the AC50 is 35.3 µM (active) and 26.2 µM (active) in [1]; 24.2 µM (active) and 18.9 µM (active) in [3]; 20 µM (active) and 27.4 µM (active) in [5]; 31.8 µM (active) and 31.4 µM (active) in experiment [7]; 39 µM (active) and 36.8 µM (active) in experiment [8]; 32 µM (active) and 14.8 µM (active) in experiment [13]. Also, the AC50 in the experiment with CD69, CD69 (gene 969) was 26.3 µM (active) and 18.6 µM (active). Further, the outcome in [2], in experiment [4], in experiment [6], in [9], in [10] and in experiment [11] was inactive. Besides, the result in experiment [12] was inactive.
With `O=C(O)/C=C\C(=O)O`, the outcome in [14], in experiment [15], in experiment [16], in experiment [17] and in experiment [18] was inactive.
As for `COc1ccc(C(=O)c2ccccc2O)c(O)c1`, the AC50 in experiment [1] was 17.3 µM (active) and 20 µM (active); in experiment [3], 10 µM (active) and 14.4 µM (active); in experiment [7], 12.6 µM (active) and 13.7 µM (active); in experiment [11], 24.5 µM (active) and 27.2 µM (active). For the same molecule, the outcome in experiment [2], in [4], in experiment [5], in [6], in [8] and in experiment [9] was inactive. The outcome is “inactive” in [10]; “inactive” in experiment [12]; “inactive” in experiment [13]; “inactive” with CD69, CD69 (gene 969).
On to `CC[N+](CC)(CC(=O)Nc1c(C)cccc1C)Cc1ccccc1` (tested in a mixture with another compound), for which the call in experiment [15], in experiment [17], in experiment [1], in experiment [2], in experiment [3] and in experiment [4] was inactive. The outcome in experiment [5], in experiment [6], in experiment [7], in experiment [8], in experiment [9] and in experiment [10] was inactive. In addition, the outcome is “inactive” in experiment [11]; “inactive” in experiment [12]; “inactive” in [13]; “inactive” with CD69, CD69 (gene 969).
Consider `C1CN(CCOCCN2CCOCC2)CCO1`, for which the outcome in experiment [1], in experiment [2], in experiment [3], in experiment [4], in experiment [5] and in [6] was inactive. Besides, the result in experiment [7], in [8], in experiment [9], in experiment [10], in [11] and in [12] was inactive. Further, the outcome was “inactive” in [13] and “inactive” with CD69, CD69 (gene 969).

Values taken from PubChem BioAssay (EPA / NIEHS).
